# Compound activity: PubChem BioAssay, several laboratories
# V-ATPase pH – regulators of yeast V-ATPase proton pumping, primary screen, pHLuorin cytosolic pH fluorescence; S. cerevisiae; response, % at 10 µM; hit rate 0.37% among 350,000; in the data active = response mostly above about 7.3%, no sharp cut-off; inactive = mostly below about 5.4%; also: actives read high
# tim10-1 inh – growth inhibitors of tim10-1 mutant yeast, primary screen, luminescence, uHTS; inhibition, % at 20 µM; hit rate 2.2% among 330,000; AID 463190, 2010; S. cerevisiae tim10-1 ts strain growth, BacTiter-Glo, 24 h;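 active = inhibition of at least 40%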;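 also: mutant grown at 25 °C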
# PfHsp90 yeast 2 – growth inhibition of PfHsp90-expressing yeast, primary screen, antimalarial PfHsp90 inhibitor project, S. cerevisiae, BacTiter-Glo luminescence, single point, set 2; hit rate 0.32% among 310,000; BacTiter-Glo ATP, 48 h; yeast lacking PDR1 and PDR3 efflux regulators; inhibition, % at 9.4 µM; AID 504621, 2011;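 active = every replicate shows inhibition above about 80%, whatever the replicate mean, limit read from the data; inconclusive = mean inhibition reaches the set limit but some replicate falls short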
# SKKanGAS inh – S. pyogenes SKKanGAS growth inhibitors in kanamycin, primary screen, streptokinase expression inhibitor project, SKKanGAS strain, BacTiter-Glo luminescence | inhibition, % at 7.5 µM | hit rate 1.3% among 300,000 | 6 h | AID 1662, 2009;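 active = mean replicate score, as percent of positive control median, at least 50; inconclusive = mean below 50 but one replicate at or above 50; inactive = mean and every replicate below 50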;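 also: strain carries kanamycin resistance gene driven by streptokinase promoter and grows in 40 µg/ml kanamycin; loss of luminescence reflects streptokinase promoter inhibition or plain growth inhibition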
# TIM10 inh – growth inhibitors of isogenic TIM10 control yeast, primary screen, counter-screen for tim10-1 yeast inhibitor project, luminescence, uHTS; S. cerevisiae TIM10 strain growth, BacTiter-Glo luminescence, 24 h; inhibition, % at 10 µM; hit rate 1.4% among 330,000; AID 463195, 2010;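 active = inhibition of 40% or more at the single tested concentration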;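 also: wild-type TIM10 isogenic control strain grown at permissive 25 °C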
# tim23-1 inh – growth inhibitors of tim23-1 mutant yeast, primary screen, luminescence, uHTS; AID 463212, 2010; S. cerevisiae tim23-1 growth, BacTiter-Glo luminescence, 24 h; inhibition, % at 20 µM; hit rate 1.3% among 330,000;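 active = growth inhibition of the mutant yeast at or above 50%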;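 also: temperature-sensitive mutant grown at 25 °C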
# tim10-1 conf – growth inhibitors of tim10-1 mutant yeast, confirmation, single concentration, luminescence, S. cerevisiae. shares compounds with tim10-1 inh. S. cerevisiae tim10-1 ts strain growth, BacTiter-Glo, 24 h. inhibition, % at 20 µM. hit rate 56% among 7,400;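 active = inhibition of yeast growth at or above a set limit in either of two repeat tests at 20 µM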;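 also: tim10-1 mutant grown at permissive 25 °C to find synthetic lethal compounds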
# tim10 confirm – growth inhibitors of wild-type TIM10 yeast, confirmation, counter-screen for tim10-1 synthetic lethality project, single concentration, luminescence, S. cerevisiae; shares compounds with TIM10 inh; S. cerevisiae tim10 strain growth, BacTiter-Glo luminescence, 24 h; inhibition, % at 10 µM; hit rate 63% among 4,600; AID 463215, 2010;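 active = inhibition of yeast growth at or above a set limit in either of two replicates at 10 µM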; also: this counterscreen used the strain with wild-type TIM10
# tim23-1 conf – tim23-1 mutant yeast growth inhibitors, confirmation, luminescence, single concentration | shares compounds with tim23-1 inh | S. cerevisiae tim23-1 growth, BacTiter-Glo luminescence, 24 h | inhibition, % at 20 µM | hit rate 83% among 4,400;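 active = inhibition above about 39% in either of two replicate wells at 20 µM, limit read from the data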;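 also: temperature-sensitive tim23-1 mutant grown at 25 °C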
# Numbers stand for hits; 0 = inactive; ? = inconclusive; - = not tested or not shown. Most compounds without a hit are left out; they make up all but 4.6% or so of the library.
SMILES,V-ATPase pH,tim10-1 inh,PfHsp90 yeast 2,SKKanGAS inh,TIM10 inh,tim23-1 inh,tim10-1 conf,tim23-1 conf,others
COc1cc(C(=O)O[C@H]2CC(C)=CC[C@@]3(C)CC[C@@](O)(C(C)C)[C@H]23)ccc1O,0,50.2,0,0,0,54.3,39.5,57.3,
CCCCCN(C(=O)CCC(=O)OCCOc1cccc(C)c1)c1c(N)n(CCCC)c(=O)[nH]c1=O,0,0,0,0,0,0,-,-,
CCCCCc1ccc(CC(=O)Nn2c(C)nc3ccccc3c2=O)cc1,0,59.9,0,0,0,52.3,48.2,69.3,
O=C(c1ccc2c3n(nc2c1)-c1ccc(Cl)cc1CO3)N1CCOCC1,0,0,0,0,0,0,-,-,
Cc1noc2ncnc(Sc3ccc(Br)cc3)c12,0,54,0,0,0,65,74,68,
O=S(=O)(Cc1ccccc1)NCc1cccnc1,0,0,0,0,0,0,-,-,
CSC1=NCCN1C(=O)Cc1ccc(-c2ccccc2)cc1,0,61,0,0,59,73,69,0,tim10 confirm=67
COc1ccccc1NS(=O)(=O)c1ccc2oc(=O)ccc2c1,0,42.8,0,0,46.5,0,0,-,tim10 confirm=44.4
N#C/C(=C\c1ccc(F)c(Br)c1)C(=O)NC1CC1,0,48,0,0,44,84,46,74,tim10 confirm=58
O=c1cc(-c2ccc(F)cc2)[nH][nH]1,0,0,0,0,0,0,-,-,
CC(=O)c1sc(NC(=O)CCCOc2ccc(Cl)cc2)nc1C,0,0,0,0,0,0,-,-,
COc1ccc(C(=O)Oc2c(CN3CCOCC3)cc(Cl)c3cccnc23)cc1,0,41.0,0,0,0,54.4,33.4,45.5,
O=Cc1coc2ccc3ccccc3c2c1=O,0,50,0,0,0,76,0,74,
C[C@@H]1CN([C@@H](C)CO)C(=O)CCCn2nncc2CO[C@H]1CN(C)S(=O)(=O)c1cccs1,0,-,-,-,-,-,-,-,
Cc1ccc2c(c1)sc(-c1ccc(N(C)C)cc1)[n+]2C,0,69.7,0,0,85.1,0,74.5,-,tim10 confirm=82.2
Cc1ccc(SCc2cn3c(C)csc3n2)cc1,0,0,0,0,0,0,-,-,
COc1ccccc1OCC(=O)Nc1cc(S(=O)(=O)N2CCOCC2)ccc1N1CCCCC1,0,0,0,-,0,0,-,-,
Cc1cc2n(n1)SC(Nc1cc(Cl)ccc1Cl)N2 (stereo not drawn),0,46.8,0,0,47.9,54.7,34.5,37.0,tim10 confirm=45.4
CCC1CCCCN1S(=O)(=O)c1ccc2c(c1)CCN2C(=O)C1CCC1 (stereo not drawn),0,55,0,0,56,0,45,-,tim10 confirm=50
CCOC(=O)C1=NNC(C(=O)c2ccc(Cl)cc2)C1c1ccc(OC)cc1 (stereo not drawn),0,0,0,0,0,0,-,-,
N#CC1=C(N2CCCCC2)c2cc3c(n2C1=O)CCCC3,0,0,0,0,44,52,-,57,tim10 confirm=33
O=C(Nc1nnc(S(=O)(=O)N2CCOCC2)s1)c1ccccc1F,0,0,0,0,0,0,-,-,
O=C1/C(=C/c2ccncc2)SC(=S)N1N1CCOCC1,0,56,0,0,58,69,50,48,tim10 confirm=55
CCOC(=O)c1cccc(NC(=O)Nc2cc(OC)ccc2OC)c1,0,41,0,0,40,0,0,-,tim10 confirm=0
Oc1ccc(Cl)cc1-c1cc(-c2ccccc2Cl)[nH]n1,0,49.1,0,0,41.1,0,36.1,-,tim10 confirm=36.9
SMILES,V-ATPase pH,tim10-1 inh,PfHsp90 yeast 2,SKKanGAS inh,TIM10 inh,tim23-1 inh,tim10-1 conf,tim23-1 conf,others
O=C(c1cc(Cl)nc2ccccc12)N1CCN(S(=O)(=O)c2cccc(F)c2)CC1,0,0,0,0,0,0,-,-,
O=[N+]([O-])c1cc(S(=O)(=O)C(F)(F)F)ccc1Sc1nc2ccccc2[nH]1,0,60.5,0,98.9,58.1,67.6,47.8,58.7,tim10 confirm=51.0
C[C@@H]1CC=C[C@H]2[C@H]1C(=O)N(Cc1ccccc1)[C@H]2c1ccc2ccccc2c1Br,0,69,0,57,65,64,73,71,tim10 confirm=56
CC(Cc1cccs1)NC(=O)Nc1ccc(Cl)c(Cl)c1 (stereo not drawn),0,47,0,0,59,52,52,54,tim10 confirm=62
O=C1SCCN1N=Cc1ccc([N+](=O)[O-])o1,0,-,0,-,-,-,-,-,
CC(C)(C)c1csc(NC(=O)C2COc3ccccc3O2)n1 (stereo not drawn),0,0,0,0,0,0,-,-,
Cc1ccc(C)c(OCC(=O)O/N=C(\N)c2cccc([N+](=O)[O-])c2)c1,0,0,0,0,0,0,-,-,
COc1ccccc1-c1cc(C(F)(F)F)nc(S(=O)(=O)CCCC(=O)Nc2cc(C)on2)n1,0,0,0,0,0,0,-,-,
COc1ccccc1CN1CC(C(=O)N2CCC(C(=O)c3ccccc3)CC2)CCC1=O (stereo not drawn),0,0,0,0,0,0,-,-,
CCOc1c(Br)cc(/C=C(\C#N)C(=O)NC2CC2)cc1OC,0,85,0,0,56,87,78,84,tim10 confirm=67
COc1ccc(C/C(N)=N/OC(=O)COc2ccccc2C)cc1,0,50.5,0,0,0,55.3,39.0,41.3,
Fc1cccc(C2CCCCN2Cc2nc(C3CC3)no2)c1 (stereo not drawn),0,0,0,0,0,0,-,-,
O=C(N/N=C/c1ccc([N+](=O)[O-])o1)c1ccc2c(c1)OCO2,0,64,0,0,64,79,60,0,tim10 confirm=52
Cc1nc2cc(Cl)ccc2c(=O)n1Cc1ccncc1,0,0,0,0,0,0,-,-,
Cc1ccc(-c2nnc(-c3ccccc3)c(-c3ccccc3)n2)cc1,0,0,0,0,0,0,-,-,
COc1ccc(CN2C(=O)c3ccccc3C2=O)cc1C(=O)N(C)CC(=O)Nc1ccc(F)cc1,0,0,0,-,0,0,-,-,
Cc1c(O)cc2n(c1=O)-c1ccccc1C2(C)C,0,0,0,0,0,0,-,-,
CN(Cc1cccs1)C(=O)c1ccc(S(=O)(=O)N2CCCCC2)cc1,0,0,0,0,0,0,-,-,
